Laboratory results taken from PubChem BioAssay AID682 (University of Pittsburgh Molecular Library Screening Center, 2007).
Some of the results follow. Values without a mark were called inactive. Rule as the data show it: active = EC50 below about 30 µM; inactive = the rest.

Assay: redox cycling H2O2 generation, 0.5 mM DTT, dose response, artefact control, biochemical, Cdc25B catalytic domain (AID 682)
Settings: cell-free redox cycling H2O2 generation

SMILES | EC50
COc1cccc2c(C)c(C(=O)O)[nH]c12 | > 50 µM
c1ccc(CSc2nnc(-c3ccco3)c(-c3ccco3)n2)cc1 | > 50 µM
